Out of some 5,500 compounds screened, about 2,000 (36%) were called active. About 18% were inconclusive and are not listed. Rule as the data show it: active = normalized growth mostly below about 0.91 (no sharp cut-off); inconclusive = no clear call, values can overlap the other calls; inactive = mostly above about 0.92. The list shows a part of the results.
Test: chemical genetic growth profiling, strain panel (AID 1159580);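 also: tested at 20 µM; growth read once vehicle control cultures reached saturation at 30 °C; 1 = growth at the plate median or of vehicle wells; lower values mean less growth of the strain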
Settings: S. cerevisiae deletion strains, growth OD

Measured: normalized growth

N#Cc1c(N)sc2c1CCCCC2
active: locus YEL061C, strain CIN8, stronger effect = lower value 0.903 | locus YHR030C, strain SLT2, stronger effect = lower value 0.616 | locus YKL190W, strain CNB1, stronger effect = lower value 0.927 | locus YLR085C, strain ARP6, stronger effect = lower value 0.714 | locus YMR307W, strain GAS1, stronger effect = lower value 0.662 | locus YPL241C, strain CIN2, stronger effect = lower value 0.846 | locus YPR135W, strain CTF4, stronger effect = lower value 0.498
inactive: locus YAL013W, strain DEP1, stronger effect = lower value 0.959 | locus YBR229C, strain ROT2, stronger effect = lower value 0.951 | locus YCL061C, strain MRC1, stronger effect = lower value 0.945 | locus YDL101C, strain DUN1, stronger effect = lower value 0.971 | locus YDR150W, strain NUM1, stronger effect = lower value 1.02 | locus YGR078C, strain PAC10, stronger effect = lower value 0.961 | locus YHR087W, strain rtc3, stronger effect = lower value 0.975 | locus YJL187C, strain SWE1, stronger effect = lower value 0.963 | locus YJR043C, strain POL32, stronger effect = lower value 0.992 | locus YJR075W, strain HOC1, stronger effect = lower value 0.945 | locus YLR039C, strain RIC1, stronger effect = lower value 0.96 | locus YLR058C, strain SHM2 (second series), stronger effect = lower value 0.956 | locus YLR262C, strain YPT6, stronger effect = lower value 0.955 | locus YML094W, strain GIM5, stronger effect = lower value 0.878 | locus YMR219W, strain ESC1, stronger effect = lower value 0.95 | locus YMR263W, strain SAP30, stronger effect = lower value 0.984 | locus YNL153C, strain GIM3, stronger effect = lower value 0.953 | locus YNL298W, strain CLA4 (second series), stronger effect = lower value 0.944 | locus YNL322C, strain KRE1, stronger effect = lower value 0.964 | locus YNR030W, strain Alg12, stronger effect = lower value 0.895 | locus YPL055C, strain LGE1, stronger effect = lower value 0.97
